Test results: PubChem BioAssay AID1529 (NMMLSC, 2009)
The campaign covered roughly 290,000 compounds. About 4,200 (1.4%) were called active.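 How the source made its calls: active means binding response more than 3 SD above or below the average of its plate-row segment, actives on both sides; inconclusive means wells at one plate position flagged as instrument error; inactive means the rest.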 Shown is part of a subset that was picked to be rich in actives.

Each compound was assayed against Mitogen-activated protein kinase kinase kinase 3 (Homo sapiens) (UniProt Q99759) (assay: modulators of MEKK3-MEK5 PB1 binding, primary screen, biochemical, wildtype MEKK3, multiplex bead flow cytometry, Alexa488-MEK5 (AID 1529;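 further: Alexa488 bead fluorescence after subtracting the streptavidin-only scavenger bead signal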)). Conditions: bead-based flow cytometry, Alexa488-MEK5 binding to MEKK3; at 10 µM; actives lie on both sides; 0 = blocked by unlabeled MEK5, 100 = vehicle.
Sequence of Mitogen-activated protein kinase kinase kinase 3 (Homo sapiens) (Q99759 whole entry, looked up): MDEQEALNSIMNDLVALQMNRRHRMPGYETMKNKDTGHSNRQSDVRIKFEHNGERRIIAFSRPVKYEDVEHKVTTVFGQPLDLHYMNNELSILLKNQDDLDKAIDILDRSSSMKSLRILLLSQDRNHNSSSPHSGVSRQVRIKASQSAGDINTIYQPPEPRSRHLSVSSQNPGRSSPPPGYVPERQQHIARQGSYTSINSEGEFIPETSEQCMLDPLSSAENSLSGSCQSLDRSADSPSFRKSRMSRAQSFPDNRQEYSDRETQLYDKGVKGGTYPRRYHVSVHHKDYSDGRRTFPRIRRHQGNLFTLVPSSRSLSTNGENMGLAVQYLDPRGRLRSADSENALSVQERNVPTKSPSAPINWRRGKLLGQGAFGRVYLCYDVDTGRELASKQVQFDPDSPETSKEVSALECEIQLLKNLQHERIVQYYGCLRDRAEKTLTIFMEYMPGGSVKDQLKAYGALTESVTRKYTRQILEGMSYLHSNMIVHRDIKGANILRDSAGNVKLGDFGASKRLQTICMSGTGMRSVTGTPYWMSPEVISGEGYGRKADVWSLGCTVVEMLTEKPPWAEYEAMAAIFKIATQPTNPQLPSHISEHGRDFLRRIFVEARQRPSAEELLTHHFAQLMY

SMILES	binding response (% of control)
CN(C)c1ccc(NC(=O)CN2C3CCCC2CC(NC(=O)c2ccccc2)C3)cc1 (stereo not given)	104% (inactive)
Cc1ccc(-c2nc3ccccc3[nH]2)cc1NC(=O)c1sc2ccccc2c1Cl	102% (inactive)
COCCN1C=C2C(=O)C(C)(OC(=O)C3CCCC3)C(=O)C=C2C=C1c1ccsc1 (stereo not given)	133% (active)
C=CCOC(=O)C1=C[C@H](c2ccc(Br)cc2)C[C@H](OCCCCO)O1	99% (inactive)
COC(=O)c1sc(C(F)(F)F)c(-c2ccccc2)c1S(=O)(=O)N(C)C	106% (inactive)
CCCc1ccc(OCCNC(=O)c2ccco2)cc1	101% (inactive)
Cc1ccnc(N2CCCC(C(=O)NC3CC3)C2)n1 (stereo not given)	100% (inactive)
Cc1[nH]c(=O)c(C(=O)/C=C/c2ccccc2)c2c1CCCC2	107% (inactive)
O=C(Nc1c2c(nn1-c1cccc(Cl)c1)CS(=O)(=O)C2)c1cccs1	82% (inactive)
Cc1ccc(O)c(/C=N/NC(=O)COc2ccc3c(C)cc(=O)oc3c2)c1	99% (inactive)
Cc1ccccc1N1CCN(C2CCCN(C(=O)c3ocnc3C)C2)CC1 (stereo not given)	106% (inactive)
C#CCNC(=O)[C@H](Cc1ccc(C(=O)c2ccccc2)cc1)NC(=O)OC(C)(C)C	101% (inactive)
NC(=S)N/N=C/c1coc2cc(Cl)ccc2c1=O	92% (inactive)
COc1ccc(N2CCN(C(=O)c3cccs3)CC2)cc1	97% (inactive)
CCCc1nnc(SCC(=O)N2C(C)CCCC2C)n1CC (stereo not given)	145% (active)
COC(=O)c1c(NC(=O)c2ccccc2F)sc2c1C(C(=O)OC)CC2 (stereo not given)	98% (inactive)
COc1ccc(/C=C(\NC(=O)c2ccc(OC)c(OC)c2)C(=O)NCCc2c[nH]c3ccccc23)cc1	103% (inactive)
O=C(NCc1ccccn1)c1c(O)c2c([nH]c1=O)CCCC2	107% (inactive)
O=C(Nc1ccn(Cc2ccccc2)n1)c1cccc(F)c1	135% (active)
C=C(C)C1CC=C(C)/C(=N\NC(=O)CNc2ccccc2OC)C1 (stereo not given)	128% (active)

SMILES	binding response (% of control)
COc1ccc(CCn2c(NN=C3CCCC3)nc3c2c(=O)[nH]c(=O)n3C)cc1	44% [inhibitor] (active)
CCc1ccc(NC(=O)Cn2nnc(C(=O)NCc3ccc(OC)cc3)c2N)cc1	101% (inactive)
N=C1/C(=C/c2cccn2-c2cccc([N+](=O)[O-])c2)C(=O)N=C2SC=CN12	135% (active)
Cc1c(S(=O)(=O)NCc2ccccc2)c(=O)n(C)c(=O)n1C	131% (active)
O=[N+]([O-])c1ccccc1/C=C/CN1CCC(O)CC1	105% (inactive)
COc1cccc(CNC(=O)CCC2CCCN(C(=O)c3ccc(F)c(Cl)c3)C2)c1 (stereo not given)	99% (inactive)
COc1cccc(NC(=O)CCc2nnc3ccc(N4CCC(C)CC4)nn23)c1	98% (inactive)
CCn1cc(S(=O)(=O)c2cccc(C)c2)c(=O)c2cc(F)c(N3CCN(C)CC3)cc21	101% (inactive)
CC(C)(C)n1nc(Cc2cccc3ccccc23)c(C#N)c1N	101% (inactive)
C/C(=N\NC(=O)c1ccccc1F)c1ccccn1	106% (inactive)
CC(NCC(=O)Nc1cc(Cl)cc(Cl)c1)c1ccccc1 (stereo not given)	100% (inactive)
CCCCCC(O)(CCN1CCCCC1)c1ccccc1 (stereo not given)	104% (inactive)
O=C(O)c1cc(S(=O)(=O)N(Cc2ccccc2)c2cccc(C(F)(F)F)c2)ccc1Cl	106% (inactive)
Cc1ccc(-c2ccc(/C=C(\C#N)C(N)=S)o2)c([N+](=O)[O-])c1	100% (inactive)
CC(C)(C)NC(=O)c1ccc(Cn2cc(C(F)(F)F)ccc2=O)cc1	100% (inactive)
Cc1nn(-c2ccccc2)c(NC(=O)c2cccs2)c(-c2ccc(Cl)cc2)c1=O	162% (active)
CC(C)(C)OC(=O)NNc1c2ccccc2nc2ccccc12	91% (inactive)
COc1ccc(C2CC(=O)Nc3cc(C)c(C)cc32)c(OC)c1OC (stereo not given)	0% [inhibitor] (active)
CCOC(=O)/C(C#N)=C/c1ccc(OCC(=O)Nc2ccccc2)c(OC)c1	27% [inhibitor] (active)
C=CCn1c(C(C)NC(=O)CC)nc2ccccc21 (stereo not given)	94% (inactive)

SMILES	binding response (% of control)
COC(=O)Cn1cnc2scc(-c3ccc(C)c(C)c3)c2c1=O	105% (inactive)
O=C(NCc1ccccc1)C1=C[C@@H](c2ccccc2)C[C@@H](OCCCCO)O1	101% (inactive)
CN(CCNC(=O)c1cc2c(-c3ccccc3F)nn(C)c2s1)C1CCCCC1	108% (inactive)
COc1cccc(NC(=S)NCc2ccco2)c1	98% (inactive)
Cc1cc(=O)[nH]c(SCc2cc(Cl)ccc2OC(F)F)n1	103% (inactive)
Cc1cnc(NC(=O)Cn2cnc3c2c(=O)n(C)c(=O)n3C)s1	136% (active)
COc1ccc(OC)c(/C(C)=N\NC(=O)c2cc3cc(Cl)ccc3n2C)c1	103% (inactive)
CCOC(=O)C1CCN(C(=O)CN2C(=O)c3cccnc3Oc3ccc(C)cc32)CC1	103% (inactive)
COc1ccc(N(CC(=O)NC(C)(C)C)C(=O)c2ccco2)cc1	98% (inactive)
O=C(COC(=O)CNC(=O)c1ccco1)Nc1ccc(F)cc1	65% [inhibitor] (active)
Cc1cccc(NC(=O)CCN2CC(C)CC(C)C2)c1 (stereo not given)	107% (inactive)
CCOc1ccc(NC(=O)C2CCN(C(=O)N3CCOc4ccccc43)CC2)cc1	103% (inactive)
CCOC(=O)c1sc2nc(C)nc(SCC(N)=O)c2c1C	132% (active)
Cc1ccc(Cn2c(C)c3cnn(CC(=O)NCc4ccccn4)c(=O)c3c2C)cc1	100% (inactive)
C(=N\N1CCN(c2ccccn2)CC1)/C1=C(N2CCOCC2)C(=C/c2ccccc2)/CC1	102% (inactive)
C=CCC1(C(=O)N(C)Cc2ccccc2)CCN(C(=O)OC(C)(C)C)CC1	97% (inactive)
C=CCN1CN(S(=O)(=O)c2ccc(OC)cc2)c2nc3ccccc3nc21	100% (inactive)
COc1cccc(NC(=S)NCc2ccccn2)c1	143% (active)
CCCCc1ccc(NC(=S)NCCCN2CCOCC2)cc1	93% (inactive)
O=C(c1ccco1)N1CCN(c2cccc(Cl)c2)CC1	2% [inhibitor] (active)
